We go through 6 compounds from PubChem BioAssay (NCI).

Test in all cases: NCI-60 one-dose screen, 48 h (100 = growth as untreated, 0 = no growth, -100 = all killed)
Conditions in all cases: 10 µM unless noted

Test [1] has as its system EKVX NSCLC.
For test [2], the system named is SN12C renal.
Test [3] deals with UO-31 renal.
The subject of test [4] is TK-10 renal.
The test system of test [5] is ACHN renal.
Test [6] relates to CAKI-1 renal.
Test [7] deals with CCRF-CEM leukemia.
For test [8], the system named is MOLT-4 leukemia.
For test [9], the system named is SR leukemia.
The subject of test [10] is RPMI-8226 leukemia.
The test system of test [11] is OVCAR-8 ovarian.
Test [12] has as its system OVCAR-5 ovarian.
Test [13] deals with OVCAR-4 ovarian.
Test [14] has as its system SK-OV-3 ovarian.
Test [15] concerns IGROV1 ovarian.
Test [16] relates to OVCAR-3 ovarian.
In test [17] the test system is HS 578T breast.
For test [18], the system named is NCI/ADR-RES ovarian.
The subject of test [19] is T-47D breast.
The test system of test [20] is A498 renal.

Compounds without any hit were thinned out: in the full panel of roughly 83,000, 20% have a hit.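 48-hour exposure, single concentration, 96-well plates; percent growth endpoint where 0 means no net growth. Active: below 10.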 Unmarked numbers belong to inactive results. The source made the active and inactive calls.

Turning to `CCOC(=O)c1c(Nc2ccccc2)nn2c(N)c(C#N)c(-c3ccccc3)nc12`, the growth was 82.3% in [1]; 93.9% in test [2]; 81.1% in test [3]; 105% in test [4]; 83.4% in test [5]; 72% in test [6]. In addition, the growth is 68.3% in [7]; 46.8% in test [8]; 58.9% in [9]; 68.8% in test [10]; 94% in [11]; 109% in test [12]. For the same compound, the growth in test [13] is 82.5%; in test [14], 108%; in [15], 90.2%; in test [16], 94.5%; in test [17] it was 75.2%; in [18], 88.7%. Also, the growth in [19] was 55.5%.

Take `COc1ccc(/C=N/NC(=O)c2[nH]c3ccc(Br)cc3c2-c2ccccc2)s1`: the growth was 42.8% in [1]; 50% in test [2]; 45.1% in test [3]; 122% in test [4]; 27% in test [5]; 24.5% in test [6]. In addition, the growth in test [7] is 9.96% (active); in test [8], 10.4%; in test [9] it was 5.56% (active); in [10], 7.49% (active); in test [11] it was 12.3%; in [12], 51.2%. In addition, the growth in test [13] was 75.5%; in [14], 25.7%; in test [15] it was 18%; in [16], 22.8%; in test [17], 29.9%; in test [18], 15.8%. Besides, the growth in test [19] was 73.2%.

Regarding `Cn1ccnc1C(=O)/C=C/c1ccc(NC(=O)Nc2ccc(F)cc2)cc1`, the growth in test [1] was 39.3%; in test [2], 53.8%; in test [3], 56.6%; in test [4] it was 106%; in test [5] it was 49.5%; in [6] it was 55.1%. In addition, the growth in [7] is 12.6%; in test [8], 11.6%; in [9], 3.97% (active); in test [10] it was 13.2%; in [11], 15.8%; in test [12], 57.7%. For the same compound, the growth in test [13] is 76.2%; in test [14], 52.8%; in test [15], 43.1%; in test [16], 56.5%; in test [17], 17.6%; in test [18] it was 43.8%. Besides, in test [19], the growth was 42.8%.

Consider `O=C(N/N=C/c1ccco1)c1[nH]c2ccc(Br)cc2c1-c1ccccc1`, for which the growth in test [1] is 37.9%; in test [2], 38.1%; in test [3], 38.6%; in [4], 98.7%; in [5] it was 29.3%; in test [6], 30.3%. In addition, the growth was 15.6% in [7]; 15.8% in test [8]; 11.2% in [9]; 8.9% (active) in test [10]; 5.2% (active) in [11]; 36.7% in test [12]. The growth in [13] is 58.5%; in test [14] it was 36.1%; in test [15] it was 18.5%; in [16] it was 21.5%; in test [17] it was 31.6%; in test [18] it was 20.5%. In [19], the growth is 60.7%.

Consider `Cc1ccc(CNS(=O)(=O)/N=C2\NC(=O)NC2=C(Cl)Cl)cc1`, for which the growth in test [1] was 95.6%; in test [2], 26.4%; in test [3], 84.7%; in [4], 48.8%; in test [5], 73%; in test [6], 94.6%. Moreover, the growth in test [20] was 56.7%; in [7] it was 16.1%; in test [8], 21%; in [9], 69.5%; in test [10], 14.5%; in [12] it was 96.7%. Moreover, the growth is 98.7% in [13]; 101% in [15]; 88.2% in test [16]; 66.1% in test [17]; 48.7% in [19].

For `CC(=NNc1ncnc2ccccc12)c1ccc(S(C)(=O)=O)cc1`, the growth is 91.1% in test [1]; 97.2% in test [2]; 73.1% in [3]; 152% in test [4]; 103% in test [5]; 89.4% in test [6]. Also, the growth in test [7] was 99.9%; in test [8], 100%; in [9], 100%; in [10], 98.6%; in test [11], 98.2%; in test [12], 111%. Also, the growth was 122% in test [13]; 102% in test [14]; 96.5% in [15]; 118% in [16]; 95.3% in test [17]; 103% in [18]. Further, the growth in test [19] was 103%.
